Bioassay records from PubChem.
Only some compounds are listed: those with a hit (about 2.4% of all), similar ones and a draw of the others.
TDP1 inh = TDP1 (human) enzyme inhibition. Potency, µM (titrated, usually from 130 µM), for the others: at the top dose activity change, negative = inhibition, actives largely listed as inhibitors. actives 0.28% (n = 350,000). recombinant TDP1, AlphaScreen DNA substrate cleavage. Q9NUW8. AID 485290; further: on the % scale 0 is the no-effect control and ±100 the full control effect; nearly all actives have a fitted effect of over 40% in size
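Recombinant human Tdp1 (E. coli-expressed, 1 nM final) preincubated with compounds 15 min at room temperature, then 5'-biotin/3'-phosphotyrosine-FITC DNA substrate (15 nM final) added for 5 min. AlphaScreen beads (10 ug/ml final) added 10 min; cleavage lowers signal.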
Pol eta inh = DNA polymerase eta (human) inhibition; Potency, µM (doses to about 114 µM), inactives show at the top dose activity change, negative = inhibition, usual class: inhibitors; recombinant Pol eta, fluorescent DNA replication assay; AID 588591; actives 1.2% (n = 390,000); Q9Y253; further: on the % scale 0 is the no-effect control and ±100 the full control effect
Target sequence (Q9Y253 whole entry, looked up): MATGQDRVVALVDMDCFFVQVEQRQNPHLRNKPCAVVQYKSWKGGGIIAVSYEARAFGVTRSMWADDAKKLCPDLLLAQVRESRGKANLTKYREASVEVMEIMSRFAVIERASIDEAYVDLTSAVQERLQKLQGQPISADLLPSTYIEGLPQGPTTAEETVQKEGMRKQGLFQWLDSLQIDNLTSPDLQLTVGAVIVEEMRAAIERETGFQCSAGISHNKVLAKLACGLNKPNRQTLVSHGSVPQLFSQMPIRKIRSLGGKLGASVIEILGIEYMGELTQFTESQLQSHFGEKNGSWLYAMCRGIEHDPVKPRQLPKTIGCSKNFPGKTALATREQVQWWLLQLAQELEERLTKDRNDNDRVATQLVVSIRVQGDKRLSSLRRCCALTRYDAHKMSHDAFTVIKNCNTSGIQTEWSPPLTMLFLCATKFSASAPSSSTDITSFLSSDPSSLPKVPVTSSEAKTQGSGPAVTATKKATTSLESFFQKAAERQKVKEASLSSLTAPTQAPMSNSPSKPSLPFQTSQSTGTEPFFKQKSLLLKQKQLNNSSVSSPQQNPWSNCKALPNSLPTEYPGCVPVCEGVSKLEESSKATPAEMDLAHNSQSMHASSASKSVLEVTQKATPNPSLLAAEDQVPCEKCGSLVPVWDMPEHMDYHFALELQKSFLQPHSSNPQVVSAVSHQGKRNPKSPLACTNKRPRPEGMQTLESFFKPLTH
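Pol eta at 10 nM preincubated with compounds 15 min at room temperature; reaction started with fluorescent substrate (50 nM final) and read kinetically at 0 and 10 min.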
FEN1 inh = human FEN1 inhibition; P39748; Recombinant FEN1 flap cleavage, fluorescence, 15 min; Potency, µM (doses to about 114 µM), for inactives: top-dose activity change, negative = inhibition, usual class: inhibitors; actives 0.35% (n = 390,000); further: on the % scale 0 is the no-effect control and ±100 the full control effect; nearly all actives have a fitted effect of over 65% in size
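Concentration–response screening of FEN1 (10 nM): 15 min compound preincubation at room temperature, reaction started with 50 nM substrate and read at 0 and 15 min. Corrected, normalized data were fitted by a four-parameter Hill equation.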
Pol iota inh = DNA polymerase iota (human) inhibition; Pol iota fluorescent replication assay, 10 min; Potency, µM (doses to about 115 µM), without a hit: at the top dose activity, negative = inhibition, most hits filed as inhibitors; actives 1% (n = 390,000); AID 588590
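Fluorescent replication assay read twice, at 0 min and 10 min after adding 50 nM (final) substrate. Enzyme (10 nM) and compounds were first incubated 15 min at room temperature; enzyme-free buffer wells were negative controls.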
Pol kappa inh = blocks human DNA polymerase kappa activity. Q9UBT6. purified Pol kappa, fluorescent DNA synthesis assay, 10 min. Potency, µM (titrated, usually from 107 µM), without a hit: at the top dose activity, negative = inhibition, actives largely listed as inhibitors. actives 0.53% (n = 400,000). AID 588579; further: on the % scale 0 is the no-effect control and ±100 the full control effect
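50 nM final substrate added after 15 min RT preincubation of 10 nM Pol kappa with compound; fluorescence read at 0 and 10 min.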
Pol beta inh = inhibitors of human DNA polymerase beta; P06746; Pol beta primer extension/strand displacement, fluorescence kinetic; Potency, µM (highest dose often 114 µM), for the others: at the top dose activity change, negative = inhibition, hits mostly inhibitors; actives 1.3% (n = 340,000); AID 485314; further: on the % scale 0 is the no-effect control and ±100 the full control effect
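Pol beta (10 nM) was preincubated with compound for 15 min at room temperature. The reaction was then started with 50 nM substrate and read immediately and after a further 10 min at room temperature.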
* marks the source's active call; other numbers are inactive results; ? = inconclusive; / = no result given; [ ] = remark or other dose. The call rests on the fitted dose curve; in most records, active means well fitted curve in the direction sought with a large enough effect; inconclusive means small, poorly fitted or top-dose-only effect, or another doubt; inactive means no such curve, though single readings can be large; an effect the other way counts as inactive or inconclusive. Potency means the concentration at half of the fitted maximal effect.

SMILES	TDP1 inh	Pol eta inh	FEN1 inh	Pol iota inh	Pol kappa inh	Pol beta inh
N#C/C(=C\c1c(Oc2ccc(F)cc2)nc2ccccn2c1=O)c1nc2ccccc2s1	-6.3%	-20.0%	?	20µM*	?	?
O=C(N/N=C/c1ccc(OC(=O)c2cccs2)cc1)c1cccc(F)c1	-13.7%	-26.3%	-7.4%	-15.4%[58.9 µM]	-23.9%	8.91µM*
Cc1nnc(CN(C)c2ncnc3ccc(-c4ccc5c(c4)OCO5)cc23)o1	-2.1%	/	/	/	/	/
O=C(Cn1cc(COc2ccc(Br)cc2[N+](=O)[O-])nn1)c1ccc(O)cc1	/	-8.8%	-0.1%	4.47µM*	-0.5%	/
COc1ccc2nc(C)cc(SCC(=O)NNC(=O)COc3cccc4ccccc34)c2c1	-5.6%	?	-15.1%	?	-21.6%	12.6µM*
Cn1ccnc1C(O)c1ccccc1 (stereo unspecified)	2.6%	-8.1%	9.0%	-4.6%	5.0%	-0.3%
O=C1OC2(c3ccccc31)c1cc(I)c(O)c(I)c1Oc1c2cc(I)c(O)c1I	28.5%	/	/	/	26.7µM*	/
COc1ccccc1NC(=O)C(=O)NCC(c1cccnc1)N1CCc2ccccc2C1 (stereo unspecified)	0.0%	-13.5%	23.8%	12.8%	-19.8%	0.5%
NCCCNc1ccc(Br)cn1	/	/	-6.4%	-25.2%	-3.1%	/
CCc1ccc(NC(=O)C(=O)NCC(c2cccnc2)N2CCOCC2)cc1 (stereo unspecified)	6.5%	-0.9%	-21.0%	?	-9.1%	-37.3%
COc1ccc(CC(=O)NC2CCN(CC(=O)N3CCCc4ccccc43)CC2)cc1OC	0.0%	-2.2%	1.2%	20.4%	0.0%	-2.8%
CCCCCCC[n+]1c(/C=C/c2ccc(N(C)C)cc2)sc2ccccc21	/	/	35.5µM*	79.4µM*	39.8µM*	/
COc1ccc(/[N+]([O-])=C/c2ccco2)cc1	2.4%	89.1µM*	-17.9%	?	-14.0%	/
Cc1ccc2c(c1C)-c1c(ccc(C)c1C)C(=O)C2=O	/	22.4µM*	?	25.1µM*	-6.0%	/
Cc1c([N+](=O)[O-])cc(N2C(=O)C=CC2=O)cc1[N+](=O)[O-]	/	-14.4%	-2.4%	10µM*	?	/
CCN1CC2([N+](=O)[O-])C=CC(=O)C([N+](=O)[O-])(C1)C2CC(=O)c1ccccc1 (stereo unspecified)	1.0%	25.1µM*	13.0%	?	-13.9%	0.0%
Oc1c(Cl)ccc(Cl)c1Cl	0.8%	/	/	/	/	/
CCCCNC(=O)c1cc2c(=O)n3cccc(C)c3nc2s1	-7.3%	-1.6%	-16.5%	24.8%	-2.1%	19.5%
CCOc1ccc(NC(=S)Nc2ccc3nsnc3c2)cc1	-2.7%	22.4µM*	-30.8%	10µM*	-3.7%	?
O=[N+]([O-])c1c(Nc2ccc(O)cc2)cc(N2CCOCC2)c2nonc12	4.2%	-13.7%	6.8%	-7.1%	15.2%	-2.6%
Cc1cccc(NC(=O)c2cc([N+](=O)[O-])ccc2N2CCOCC2)c1C	/	-4.0%	/	/	/	/
